Source: PubChem (National Center for Advancing Translational Sciences (NCATS))
In the library only some 10% were active in any assay of this set; here they are far more common.
BAZ2B inh = qHTS Assay for Inhibitors of BAZ2B | Bromodomain adjacent to zinc finger domain protein 2B (Homo sapiens), Q9UIF8 | AlphaScreen BAZ2B-H3K14Ac peptide displacement | Potency, µM (series often up to 114 µM), usual class: inhibitors | 360,000 compounds, 4.4% hits | AID 504333, 2011; note: nearly all actives have a fitted effect of over 60% in size
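Multi-concentration screen (max 110 uM) measuring displacement of acetylated histone H3 peptide from BAZ2B by AlphaScreen, using 50 nM protein, 50 nM peptide and 10 ug/mL streptavidin donor plus Ni-chelate acceptor beads.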
JMJD2A Tudor inh = qHTS Assay for Inhibitors of JMJD2A-Tudor Domain; Potency, µM (titrated, usually from 114 µM), usual class: inhibitors; 390,000 compounds, 4.4% hits; AID 504339, 2011; AlphaScreen JMJD2A-Tudor / H3K4me3 peptide binding; Lysine-specific demethylase 4A (Homo sapiens), O75164; note: nearly all actives have a fitted effect of over 50% in size
CtBP-E1A inh = qHTS Assay for Inhibitors of the CtBP/E1A Interaction | AlphaScreen GST-E1A/His-CtBP binding, 1536-well; active compounds read low | CtBP / adenovirus E1A interaction (AlphaScreen) | AID 651724, 2012 | activity change, % (test concentration not listed) | 340,000 compounds, 0.49% hits; in the data active = activity change below about -65%; inconclusive = mostly about -30% to -63%
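Homogeneous bead-based format: GST-tagged E1A captured on glutathione donor beads, His-tagged CtBP on nickel acceptor beads; compounds precede bead addition by 2 h at 37 °C.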
HP1b binding inh = HTS for Inhibitors of HP1-beta Chromodomain Interactions with Methylated Histone Tails; Potency, µM (doses to about 114 µM), hits mostly inhibitors; AlphaScreen HP1-beta / biotin-H3K9me3 peptide binding; Chromobox protein homolog 1 (Homo sapiens), P83916; 390,000 compounds, 0.56% hits; note: nearly all actives have a fitted effect of over 70% in size
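HP1-beta protein (50 nM final) preincubated 30 min at room temperature with biotinylated H3(1-18)K9me3 peptide (50 nM) in PBS pH 7.4, 0.01% Tween-20, then compound added for 30 min. AlphaScreen streptavidin donor/nickel chelate acceptor beads (10 ug/mL final), 30 min dark, luminescence read.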
Six1-Eya2 inh = qHTS Assay for Inhibitors of the Six1/Eya2 Interaction; activity change, % (test concentration not listed); AID 651725, 2012; AlphaScreen GST-Six1/His-Eya2 binding, biochemical; active compounds read low; 360,000 compounds, 0.56% hits; in the data active = activity change below about -65%; inconclusive = mostly about -30% to -63%
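GST-Six1 + His-Eya2 (5X stock: 250/500 nM); Tris pH 8.0, 300 mM NaCl, 0.05% BSA, 0.02% Tween 20; GSH donor/Ni acceptor beads; 1 h 37 °C dark; AlphaScreen readout.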
G9a block = qHTS Assay for Inhibitors of Histone Lysine Methyltransferase G9a; G9a H3K9 monomethylation, AlphaScreen, 2 h; Potency, µM (highest dose often 102 µM), hits mostly inhibitors; 350,000 compounds, 8.8% hits; note: nearly all actives have a fitted effect of over 75% in size
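Methyltransferase reactions run at room temperature for 2 h (20 nM enzyme, 500 nM biotin-H3K9 peptide, 20 uM SAM) after a 15 min compound preincubation; product detected by AlphaScreen beads and anti-H3K9me1 antibody.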
Each line names hits and unclear results; the compound was inactive in the other large screens. Unless noted, calls come from the whole dose curve; as a rule, active = well fitted inhibition curve with a large enough effect; inconclusive = small, poorly fitted or top-dose-only effect; inactive = no such curve, though single readings can be large or run the other way.

c1ccc(-c2oc3ncnc(NCCCn4ccnc4)c3c2-c2ccccc2)cc1	BAZ2B inh 25.1µM, JMJD2A Tudor inh 56.2µM, HP1b binding inh inconclusive, G9a block inconclusive
CCN(CC)c1ccc(C2Nc3ccccc3-c3cc(C)nn32)cc1 (centres undefined)	BAZ2B inh inconclusive, JMJD2A Tudor inh 50.1µM, HP1b binding inh inconclusive, G9a block 22.4µM (no result: CtBP-E1A inh, Six1-Eya2 inh)
CC(=O)Oc1ccc(N2C(=O)C3C(C2=O)C(C(=O)c2ccc(Cl)cc2)N2CCCC32)cc1 (centres undefined)	JMJD2A Tudor inh 45µM, HP1b binding inh inconclusive
CCC(C)(C)n1nnnc1C(c1cc2cc(C)ccc2[nH]c1=O)N1CCCC1 (centres undefined)	G9a block 8.9µM
Cc1c(C#N)c2ccccc2n1C	none
COc1ccccc1Nc1nc(N)nc(CN2CCCCCC2)n1	BAZ2B inh 13µM, G9a block inconclusive
N#C/C(=N\Nc1ccc(Cl)cc1)C(N)=S	BAZ2B inh inconclusive, JMJD2A Tudor inh inconclusive (no result: G9a block)
CCOC(=O)c1c(N)sc2c1CCC(CC)C2 (centres undefined)	HP1b binding inh inconclusive, G9a block 11µM
Cc1ncc(C(O)c2ccc(N(C)C)cc2)n1Cc1ccccc1 (centres undefined)	none (no result: BAZ2B inh, JMJD2A Tudor inh, HP1b binding inh, G9a block)
COc1ccc(CNc2ccc3cc(S(=O)(=O)N4CCCCC4)ccc3n2)cc1	G9a block 11.2µM (no result: CtBP-E1A inh, Six1-Eya2 inh)
O=C1NC(=O)/C(=C/c2ccccn2)S1	JMJD2A Tudor inh inconclusive, G9a block inconclusive
COc1cc(OC)cc(C(=O)NC(=S)Nc2cccnc2)c1	G9a block inconclusive
COCCn1c(SCC(=O)NCC(c2ccccc2)N(C)C)nc2sc3c(c2c1=O)CCC3 (centres undefined)	none (no result: BAZ2B inh, G9a block)
CCc1nnc(N/N=C/c2ccc(N3CCC(C)CC3)c([N+](=O)[O-])c2)n1N	BAZ2B inh inconclusive, JMJD2A Tudor inh inconclusive, CtBP-E1A inh inconclusive, G9a block 50µM
CC(=O)Nc1nnc(-c2c(-c3ccccc3Cl)noc2C)o1	BAZ2B inh inconclusive, JMJD2A Tudor inh 18µM
Cc1cc(C)cc(OCCn2nnc3ccccc32)c1	none (no result: G9a block)
O=C(Nc1nc2ccccc2s1)c1cc(-c2ccco2)nc2ccccc12	JMJD2A Tudor inh inconclusive, G9a block inconclusive
Cc1ccc(NC(=O)CN(C)S(=O)(=O)c2cccc3cccnc23)cc1	none
O=C(c1ccc([N+](=O)[O-])cc1)N1CCN(Cc2ccccc2)CC1	none
CCOC(=O)c1c(C)[nH]c(C)c1S(=O)(=O)N1CCCC(C(=O)Nc2ccc(C)c(N(C)C)c2)C1 (centres undefined)	BAZ2B inh inconclusive (no result: CtBP-E1A inh, Six1-Eya2 inh)
O=C(CNS(=O)(=O)c1c(Cl)cccc1Cl)OCC(=O)N1CCN(c2ccccc2)CC1	G9a block 56.2µM
CC(C)CC(N)c1csc(Nc2ccccn2)n1 (centres undefined)	CtBP-E1A inh -89, Six1-Eya2 inh -83 (no result: BAZ2B inh, JMJD2A Tudor inh, HP1b binding inh, G9a block)
O=C(NN1C(=O)/C(=C\c2cccnc2)SC1=S)C(c1ccccc1)c1ccccc1	JMJD2A Tudor inh inconclusive, HP1b binding inh inconclusive, G9a block 31.6µM
COC(=O)c1[nH]c(C)c(/C(O)=C2\C(=O)C(=O)N(CCCN3CCOCC3)C2c2ccccn2)c1C (centres undefined)	BAZ2B inh 50.1µM, JMJD2A Tudor inh inconclusive, G9a block inconclusive
CC(C)Oc1ccc(C(=O)O)c(C(=O)O)c1	JMJD2A Tudor inh 79.4µM
COc1ccc(CNc2cc(-c3ccccc3OC)ncn2)c(OC)c1	none (no result: BAZ2B inh, JMJD2A Tudor inh, CtBP-E1A inh, HP1b binding inh, Six1-Eya2 inh)
COCCCN(C(=S)NC(=O)c1ccc(Br)cc1)c1c(N)n(Cc2ccccc2)c(=O)[nH]c1=O	G9a block 50.1µM
O=C1/C(=C/c2ccco2)SC(=S)N1c1cccnc1	BAZ2B inh 10µM, JMJD2A Tudor inh 8.91µM, HP1b binding inh 15.8µM, Six1-Eya2 inh -70.7 (no result: G9a block)
